ChEMBL document CHEMBL3988442, “University of Dundee, Small-Polar-MMV Screening Library” (2021)
Hit rate of the full screen: of about 67,000 compounds, about 300 (0.45%) showed an effect of 50% or more. This excerpt belongs to a sample that is enriched for strong results.

Biological target: Polyketide synthase Pks13 (Mycobacterium tuberculosis (strain ATCC 25618 / H37Rv)) (UniProt I6X8D2)
Experiment: Mycobacterium tuberculosis Polyketide synthase 13 Thioesterase (PKS13)
Format: functional
Design: scale not given: in the data most compounds retested in dose-response had high values
Conditions: 30 µM

Sequence of Polyketide synthase Pks13 (Mycobacterium tuberculosis (strain ATCC 25618 / H37Rv)) (I6X8D2 whole entry): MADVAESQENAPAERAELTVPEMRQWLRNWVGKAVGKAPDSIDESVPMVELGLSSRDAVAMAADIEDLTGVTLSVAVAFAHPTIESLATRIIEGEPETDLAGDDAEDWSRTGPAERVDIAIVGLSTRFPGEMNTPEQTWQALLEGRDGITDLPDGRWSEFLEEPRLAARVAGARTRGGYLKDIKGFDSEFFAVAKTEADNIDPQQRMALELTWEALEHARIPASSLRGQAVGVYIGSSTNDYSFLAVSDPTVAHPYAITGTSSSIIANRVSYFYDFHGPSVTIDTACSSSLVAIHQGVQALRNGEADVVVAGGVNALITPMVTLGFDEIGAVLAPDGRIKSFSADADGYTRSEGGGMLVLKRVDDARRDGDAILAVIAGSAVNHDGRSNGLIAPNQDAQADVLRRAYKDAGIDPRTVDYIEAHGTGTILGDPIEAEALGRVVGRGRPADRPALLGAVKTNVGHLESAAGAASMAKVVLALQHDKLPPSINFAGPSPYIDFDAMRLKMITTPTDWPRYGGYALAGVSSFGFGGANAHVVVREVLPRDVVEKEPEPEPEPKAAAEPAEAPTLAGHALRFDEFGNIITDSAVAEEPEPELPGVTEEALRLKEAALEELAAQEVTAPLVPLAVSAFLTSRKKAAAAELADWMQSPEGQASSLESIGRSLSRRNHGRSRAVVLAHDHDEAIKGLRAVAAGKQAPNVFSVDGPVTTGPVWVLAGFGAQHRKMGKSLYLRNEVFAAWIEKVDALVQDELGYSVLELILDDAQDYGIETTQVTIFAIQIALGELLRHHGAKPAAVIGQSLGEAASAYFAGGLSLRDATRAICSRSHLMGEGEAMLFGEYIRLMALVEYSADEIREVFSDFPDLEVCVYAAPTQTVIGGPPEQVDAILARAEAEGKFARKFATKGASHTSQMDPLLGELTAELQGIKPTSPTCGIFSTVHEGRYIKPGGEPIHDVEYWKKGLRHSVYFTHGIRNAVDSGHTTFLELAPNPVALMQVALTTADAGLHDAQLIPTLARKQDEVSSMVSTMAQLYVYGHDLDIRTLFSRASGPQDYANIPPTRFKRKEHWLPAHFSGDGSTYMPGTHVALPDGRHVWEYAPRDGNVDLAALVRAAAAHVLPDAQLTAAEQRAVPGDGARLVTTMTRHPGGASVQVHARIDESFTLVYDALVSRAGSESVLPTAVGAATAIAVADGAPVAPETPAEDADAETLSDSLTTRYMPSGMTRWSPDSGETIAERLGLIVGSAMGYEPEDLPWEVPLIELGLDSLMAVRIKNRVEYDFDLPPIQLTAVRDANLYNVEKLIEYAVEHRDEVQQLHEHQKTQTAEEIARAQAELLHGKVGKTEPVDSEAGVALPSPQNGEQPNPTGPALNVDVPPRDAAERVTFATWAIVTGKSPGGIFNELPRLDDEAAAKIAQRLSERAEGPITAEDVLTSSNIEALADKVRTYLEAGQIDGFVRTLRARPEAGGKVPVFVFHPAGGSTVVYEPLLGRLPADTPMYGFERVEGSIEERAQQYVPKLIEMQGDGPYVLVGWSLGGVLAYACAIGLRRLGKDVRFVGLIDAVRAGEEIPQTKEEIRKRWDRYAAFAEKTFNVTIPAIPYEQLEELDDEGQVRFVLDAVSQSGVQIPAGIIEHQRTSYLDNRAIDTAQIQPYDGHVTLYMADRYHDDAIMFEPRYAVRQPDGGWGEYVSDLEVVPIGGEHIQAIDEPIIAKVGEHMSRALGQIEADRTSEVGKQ

Row | SMILES | Percent Effect [%]
1 | Cc1nc(CN2C[C@H]3C[C@H](C(=O)NCC4CC4)N(C)[C@H]3C2)cs1 | 16.8
2 | CCCNC(=O)c1nc2c(o1)CN(C(=O)CN(C)C)C2 | -38.7
3 | c1cnc(N2C[C@H]3CCN(Cc4ccncc4)C[C@H]3C2)nc1 | -10.9
4 | c1cc(CN2CC[C@@H]3CN(c4cnccn4)C[C@@H]3C2)ccn1 | -15.9
5 | c1csc(-c2noc(CCCN3CCCC3Cn3cccn3)n2)c1 (configuration not stated) | -2.79
6 | Cc1ccc(-c2ncc(C(=O)NCCNc3ncccn3)s2)c(C)c1 | 70.6
7 | Cn1nc(C2CCCN2)c2c(C(=O)NCC(F)(F)F)cc(C3CC3)nc21 (configuration not stated) | 119
8 | CC(=O)N1C[C@H](NC(=O)c2cscn2)[C@@H]2OCCC[C@@H]21 | -14.1
9 | CC1=N[C@@]2(CC[C@@H]3CN(CC(=O)N(C)C)C[C@@H]32)C(=O)N1CC(C)C | -5.03
10 | O=C(c1cccnc1)N1CCc2ncnc(N3CCOCC3)c2CC1 | -1.96
11 | CCc1ccccc1CN1CCN(Cc2ncc[nH]2)[C@H]2CS(=O)(=O)C[C@H]21 | -16.6
12 | CN1C[C@@H](C(=O)NC(C)(C)C)[C@@]2(CCc3ccccc3C(=O)N2)C1 | 1.71
13 | CCN(Cc1nc2c(cnn2C)c(=O)[nH]1)c1ccc(F)cc1 | -7.87
14 | CN(C)[C@@H]1CN(C(=O)Cc2cccs2)[C@@H]2CCCO[C@H]12 | -8.31
15 | Cc1ccoc1C(=O)N1C[C@@H]2[C@@H](C1)OCC(=O)N2Cc1cccnc1 | -9.46
16 | NC(=O)C1CCN(C(=O)NCc2ccc3c(c2)OCCO3)CC1 | -21.9
17 | CCn1ncc(-c2cc(C(F)F)n3nc(CCC(=O)O)nc3n2)c1C | 15.6
18 | CNC(=O)[C@@]12CCO[C@@H]1CCN(S(=O)(=O)c1ccccc1F)C2 | 16.9
19 | CCOC(=O)N1CCN(C(=O)C2CC(=O)N(c3ccccc3Br)C2)CC1 (configuration not stated) | 50.9
20 | Cn1cc(CN2C[C@H]3CCC[C@@H](CNc4nccn4C)[C@H]3C2)cn1 | -23.6
21 | CN1CCN(C(=O)[C@H]2C[C@H]3[C@H](CCN3Cc3nccs3)O2)CC1 | -17.5
22 | Cc1cc(C)n(-c2cncc(NCCNC(=O)C(C)C)n2)n1 | 35.4

Row | SMILES | Percent Effect [%]
23 | COC(=O)c1sc2cccc(F)c2c1CNC(=O)C1CCOC1 (configuration not stated) | 68.2
24 | Cc1cc(C)c2cc(CNC3CCCCC3)c3nn(C)c(=O)n3c2c1 | 10.2
25 | CN1CCCC(N2CCN(c3nc4ccccn4c3C#N)CC2)C1 (configuration not stated) | 15.1
26 | CCc1nc(C2CCCN2C(=O)c2nc(C)n3ccccc23)no1 (configuration not stated) | 75.3
27 | c1ccc(COC[C@H]2CC[C@H]3[C@H](CCN3c3ncccn3)O2)nc1 | -8.11
28 | CC1(NC(=O)Cc2csc(NC(=O)c3ccccc3)n2)CCS(=O)(=O)C1 (configuration not stated) | 51.1
29 | CCN1CCC(NC(=O)Cc2csc(C(C)(C)C)n2)CC1 | -28.7
30 | COCCN1C(=O)[C@H]2CC[C@@H]1CN(c1ncccn1)C2 | 1.06
31 | CN(C(=O)c1ccc(-n2ncc(C#N)c2N)cc1)C1CCCC1 | -1.63
32 | CC(=O)c1ccc(N2CCC(CO)(CCOc3ccccc3)CC2)nc1 | 8.13
33 | COc1cccc(CNC[C@@]2(COc3cccnc3)C[C@@H](O)[C@@H](O)C2)c1 | 3.65
34 | CSc1nccc(N2CCC3(CCCN(CC4CC4)C3)C2)n1 (configuration not stated) | -0.995
35 | Cc1cccc(CN2C[C@@H]3CN(C(=O)C4CCOC4)C[C@@H]3C2=O)c1 (some centres not stated) | -8.77
36 | O=C(c1ccco1)N1CCO[C@@H]2CN(c3ccccn3)CC[C@@H]2C1 | 52.6
37 | CC(NC(=O)N1CCC(CC(N)=O)CC1)c1csc2ccccc12 (configuration not stated) | -11.9
38 | CCOCCOCc1cccc(CNc2cncc(-n3cccn3)n2)c1 | 53.8
39 | Cc1cscc1C(=O)Nc1cc(CSCCO)ccn1 | 11.8
40 | Cc1cc(C)cc(CN2C[C@@H]3OCCN(S(=O)(=O)N(C)C)[C@@H]3C2)c1 | -14.4
41 | COc1cccc(-c2cc(NCCO)nc3[nH]ccc23)n1 | 7.17
42 | CC(C)(C)c1nc(CN2CCc3onc(-c4cccc(F)c4)c3C2)no1 | -16.5
43 | CN1CC2(CCCN(Cc3nnc(-c4ccccc4)o3)CC2)OC1=O (configuration not stated) | -7.32
44 | CCC1(CC)Cc2ccccc2-c2nc(CN(C)C)nc(O)c21 | -41.1

Row | SMILES | Percent Effect [%]
45 | CCCn1c(N2CCCC2)nc2c(C)nn(C)c2c1=O | 67
46 | Cc1ccc(C(=O)N(C)Cc2cc(C)on2)cn1 | 143
47 | CN1CCN(Cc2nc3ccccc3[nH]2)[C@H]2CS(=O)(=O)C[C@H]21 | -21.3
48 | Cc1noc([C@@H]2CCO[C@@H]3CCN(Cc4cccs4)C[C@@H]32)n1 | 2.92
49 | COCCn1c2c(ccc1=O)CCN(Cc1ccoc1)CC2 | 19
50 | Cc1nc[nH]c1CN1CCN(C(=O)c2cccs2)[C@H]2CS(=O)(=O)C[C@H]21 | -7.55
51 | CCOCC(=O)N1C[C@@H]2CC[C@H](C1)N(Cc1ccccn1)C2=O | -4.9
52 | Cc1ccc(CN2CC[C@H]3NC(=O)CC[C@@H]32)o1 | -15.3
53 | O=C(CC1CC1)NC[C@]12COC[C@H]1CN(c1ncc(F)cn1)C2 | 8.61
54 | CCOC(=O)[C@]12CCCN(Cc3cccs3)C[C@H]1CN(C(C)C)C2 | -0.678
55 | CN1CCN2C[C@@H](CO)[C@H](c3ccccc3)[C@H]2C1 | 1.92
56 | CC(C)(C)C(=O)N1CCC(n2nc(-c3ccco3)ccc2=O)CC1 | 125
57 | CC(C)CN1C[C@H]2C[C@H](C(=O)NC3CCC3)[C@@H](C1)O2 | 8.3
58 | c1cnc(NC[C@H]2OC[C@@H]3CCN(Cc4cccnc4)C[C@@H]32)nc1 | -692
59 | Cc1cc(C(=O)N2CC[C@H]3[C@H](C[C@@H](CN4CCCC4)N3C)C2)c(C)o1 | -16.7
60 | O=C([C@H]1C[C@H]2OCC[C@H]2N(Cc2ccccn2)C1)N1CCCCO1 | -14.6
61 | CC(C)c1nc2n(n1)CC(NCc1ncc(-c3ccccc3)o1)CC2 (configuration not stated) | -14.9
62 | O=c1[nH]c(NC2CCCC2)nc2nccc(-c3ccsc3)c12 | 43
63 | Cc1ccc2[nH]c(CO[C@H]3CN(c4ccc(C#N)cn4)C[C@H]3F)nc2c1 | 53.9
64 | Cc1occc1C(=O)N1C[C@@H]2CCCO[C@@H]2[C@H](NC(=O)CC2CC2)C1 | -0.923
65 | Cc1nc(COC[C@@]23CCC[C@@H]2CN(CC2CCOCC2)C3)cs1 | -23.1
66 | Cc1cc(C(=O)N2C[C@H]3CC[C@@H]2CN(C(=O)c2ccncc2)C3)cs1 | -6.64

Row | SMILES | Percent Effect [%]
67 | CC(O)CN1CCC(CNCc2cccc(C(N)=O)c2)CC1 (configuration not stated) | 108
68 | O=C(c1cc(F)cc(F)c1)N1C[C@H]2CNC[C@H]2C1 | -29.4
69 | CN(C)C(=O)CO[C@@H]1CC[C@H]2[C@H]1OCCN2C(=O)C1CCOCC1 | -1.73
70 | COc1cc(N2C[C@@H]3CC[C@H](C2)N(CC2CCC2)C3=O)ncn1 | -4.75
71 | CN(C)C(=O)COC[C@@H]1CC[C@H]2[C@H](CCN2c2ncccn2)O1 | -0.596
72 | CN(C)C(=O)COCC1C[C@@H]2OCCN(Cc3ccco3)[C@H]2C1 (some centres not stated) | -27.3
73 | CN(Cc1noc(C(C)(C)C)n1)Cc1ccccc1N1CCCCC1 | 1.5
74 | O=C1[C@@H]2CN(c3ncc(Cl)cc3F)C[C@]2(C(=O)O)CN1CC1CC1 | 5.43
75 | COc1ccc(CCC(C)Nc2cccc(SC)c2)cc1 (configuration not stated) | 65.2
76 | O=C(CO[C@@H]1CC[C@H]2[C@H]1OCCN2c1ncccn1)N1CCCC1 | -31.3
77 | O=C([C@@H]1COC[C@H]2CN(c3ccncn3)C[C@H]21)N1CCCCO1 | -30
78 | Cc1cccc(CN2CC[C@H]3[C@H]2CCN3C(=O)c2cnn(C)c2)n1 | 3.27
79 | O=C(O)Cn1nc(C2CC2)c2c(-c3cccs3)ccnc21 | 46.3
80 | COc1ccccc1N1CCC(CNS(=O)(=O)c2cccs2)C1 (configuration not stated) | 80.9
81 | CCOCCCNC(=O)c1cn(C(C)(C)C)c2ncccc12 | 60.2
82 | Cn1ccc(C(=O)N2C[C@@H]3CN(CC4CC4)CCO[C@@H]3C2)n1 | -15.9
83 | CCc1nccn1CC(=O)N1C[C@H]2CC[C@@H]1CN(C(=O)N(C)C)C2 | -13.8
84 | CO[C@H]1CCN(S(=O)(=O)N(C)C)[C@@H]2CN(Cc3cccnc3)C[C@H]12 | 12.3
85 | O=C([C@H]1COC[C@H]2CN(C3CCOCC3)C[C@H]21)N1CCCO1 | -30.7
86 | Cc1ncc2c(n1)CCN(CCCc1nc3ccccc3o1)C2 | 0.614
87 | Cn1cc(CN2C[C@@H]3COC[C@]3(CNC(=O)c3ccsc3)C2)cn1 | -27.4
88 | COC(=O)Nc1ccc(CNc2cncc(-n3cccn3)n2)cc1 | 25.1

Row | SMILES | Percent Effect [%]
89 | Cc1c(C(=O)NCCCC(N)=O)sc2ccc(F)cc12 | 0.295
90 | O=C(CCc1cc(Cl)no1)N1CCC(c2cc3ncccc3cn2)CC1 | 129
91 | Cc1csc2ncc(-c3ccnc(N4CCC[C@@H]4CO)n3)c(=O)n12 | 27.3
92 | O=C(c1ccco1)N1CCO[C@@H]2CN(c3ncc(F)cn3)CC[C@@H]2C1 | -32.7
93 | COc1ccc(CCNC(=O)C(C)Nc2ccc(C)c(C)c2)cc1 (configuration not stated) | 1.46
94 | CN1CCC(c2cc(C(F)(F)F)n3ccnc3n2)CC1 | -20.7
95 | COc1ccc2nc(C3CC3)cc(C(=O)NCCc3nnc[nH]3)c2c1 | -11.9
96 | Cc1ccc(N2C[C@H]3CCC[C@@]3(COc3cccnc3)C2)nn1 | -28.6
97 | COc1cc(/C=C/c2ncc(C(=O)O)s2)cc(OC)c1 | 19.6
98 | Cc1noc(C)c1CN1C(=O)[C@H]2CC[C@@H]1CN(Cc1cccnc1N)C2 | -20
99 | Cc1nc(CNC(=O)N2CCN(c3ccc(Cl)cn3)CC2)sc1C | 50.8
100 | CNC(=O)CNC1CC2(CCN(c3ncccn3)CC2)c2ccccc21 (configuration not stated) | 61.9
101 | Cn1cc(Br)c(C(=O)NCCn2cc(Br)cn2)n1 | -18.6
102 | COc1ccc(CN2C[C@@H]3OCCN(c4ncccn4)[C@@H]3C2)cc1 | -27.4
103 | COc1ccc2[nH]cc(-c3ccnc(NC4CCCC4)n3)c2c1 | 18.6
104 | OCC1(CCOc2ccccc2)CCN(c2ccc(Cl)cn2)CC1 | 43.4
105 | C=Cn1ncc(CN2C[C@@H]3CCCN3C[C@@H]2CCSC)c1C | -1.08
106 | Cn1ncc2c1C(COCC1CC1)CN(Cc1cccnc1)C2 (configuration not stated) | -43.6
107 | O=S1(=O)C[C@@H]2[C@H](C1)N(Cc1ncc[nH]1)CCN2C/C=C/c1ccccc1 | 5.07
